The values below come from PubChem BioAssay.

Active and inactive are the calls of the source.

This experiment in a line: probe aXIP binding to arrayed compounds – biochemical, NeuroSMM set, 635/667 nm fluorescence, primary screen (AID 1119).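 Also: probe is the protein aXip251-270 applied at 1 µg/mL to compound-printed slides; binding of probe to printed compounds measured as 667 nm fluorescence plus signal to noise.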 The following applies: small-molecule microarray, higher = more signal, called active from +8 up or from −8 down.
Consider `CC[C@H]1C2=C3C(CC[C@H]4C(OCc5ccc(F)cc5C(F)(F)F)OC[C@](C)([C@@H]34)N(C(=O)OC(C)(C)C)C2)C(COC)C1COC` (stereo not given in full), for which the composite Z-score is 0.0377 (inactive). To `CC(C)N1C(=O)C[C@@](C(=O)NCCCN(C)C)(c2ccc([N+](=O)[O-])cc2)[C@H]1c1ccc(CO)cc1` belongs 0.183 (inactive); to `NC(=O)NCC#Cc1ccc2c(c1)[C@]1(C(=O)N2)[C@H](C(=O)NC[C@H](O)c2ccccc2)[C@H]2C(=O)O[C@H](c3ccccc3)[C@H](c3ccccc3)N2[C@@H]1c1ccc(OCCO)cc1`, 0.491 (inactive); to `Cc1ccccc1C(O)C1C=CC2C(=O)N(C)C(=O)C2N1N(c1ccccc1)c1ccccc1` (stereo not given), 0.111 (inactive).

For the molecule `C=CCC(OC(C)=O)[C@@H]1[C@@H](N(Cc2cc3ccccc3o2)C(=O)c2ccc(C)cc2)c2cc(OCCCO)ccc2N1C(=O)Cc1ccc(OC)cc1` (stereo not given in full), the composite Z-score is 0.264 (inactive). In the case of `COC(=O)C1=CC(CCCO)=CC(C2CC2)N(C)C=C1C(=O)OC` (stereo not given), the composite Z-score was 0.856 (inactive).

Consider `COc1cc2c(cc1OC)CN(C(=O)[C@@H]1[C@H]3C(=O)O[C@H](c4ccccc4)[C@H](c4ccccc4)N3[C@H](c3ccc(OCCO)cc3)[C@@]13C(=O)Nc1ccc(C#CC4(O)CCCCCC4)cc13)CC2`, for which the composite Z-score is 0.266 (inactive). In the case of `COc1cc(OC)c(C(O)C2C=CC3C(=O)N(c4ccccc4)C(=O)C3N2Nc2ccccc2)cc1Br` (stereo not given), the composite Z-score is -0.565 (inactive). With `COc1ccc([Si](C)(C)[C@@H]2[C@@H](CC(=O)N(CCO)Cc3ccccc3)O[C@]3(C(=O)N(Cc4cccc(N5C(=O)c6cccc7cccc5c67)c4)c4ccccc43)[C@H]2C)cc1`, the composite Z-score is 0.363 (inactive). On to `COC(=O)c1c2oc(c1C(=O)OC)C(=O)N(C)Cc1cn(nn1)C[C@H](Cc1ccccc1)NC(=O)N[C@H](CO)CC2`, for which the composite Z-score was -0.2 (inactive). In the case of `O=C(CS)NCCCCCCNC(=O)[C@H]1C[C@H]2C(=O)N[C@@H](Cc3ccccc3)C(=O)N2[C@H]1c1ccc(O)cc1`, the composite Z-score is 0.578 (inactive). `O=C1C2C=CC(C(O)c3ccccc3)N(Nc3ccccc3F)C2C(=O)N1c1ccccc1` (stereo not given): the composite Z-score is -0.158 (inactive). Turning to `CC(C)(C)N1CC=CC23O[C@@H]4C=CCOC(=O)[C@@H]4[C@H]2C(=O)N(CCCCCCO)[C@@H]3C1=O` (stereo not given in full), the composite Z-score was 0.395 (inactive).

With `CCCCO[C@H]1C[C@H]2C(I)=C[C@@H]1C(=O)[C@]21CO1`, the composite Z-score is -0.014 (inactive). With `C=CCOC(=O)[C@H]1[C@@H]2C(=O)O[C@@H](c3ccccc3)[C@@H](c3ccccc3)N2[C@@H](c2ccc(OCCOC(=O)[C@@H]3C[C@@H]4C(=O)N5CCC[C@H]5C(=O)N4[C@@H]3c3ccc(O)cc3)cc2)[C@]12C(=O)Nc1ccc(I)cc12`, the composite Z-score is 0.486 (inactive). For the molecule `C=CCOC(=O)[C@H]1[C@@H]2C(=O)O[C@@H](c3ccccc3)[C@@H](c3ccccc3)N2[C@@H](c2ccc(OCCOC(=O)[C@H]3C[C@H]4C(=O)N[C@@H](CCCCNC(C)=O)C(=O)N4[C@H]3c3ccc(O)cc3)cc2)[C@]12C(=O)Nc1ccccc12`, the composite Z-score is 1.09 (inactive). Then `CCOc1cc(C(O)C2C=CC3C(=O)N(C)C(=O)C3N2Nc2ccccc2)ccc1O` (stereo not given), with 0.765 (inactive). Then `C#CCN([C@@H](Cc1ccc(O)cc1)C(=O)OC)[C@@H](/C=C/C1CC1)[C@H](O)Cc1ccccc1`, with -0.0582 (inactive); and `O=c1n(-c2ccccc2)c(=O)n2n1CC(COc1ccccc1)=C([C@H](O)CCc1ccccc1)[C@@H]2CO`, with 0.11 (inactive). As for `CC(=O)NCCCC[C@@H]1NC(=O)[C@H]2C[C@@H](C(=O)NCCCC[N+](C)(C)C)[C@@H](c3cccc(OCCO)c3)N2C1=O`, the composite Z-score is 2.16 (inactive). For `CN1C(=O)C2C=CC(C(O)c3ccccn3)N(N(c3ccccc3)c3ccccc3)C2C1=O` (stereo not given), the composite Z-score was 1.31 (inactive).

For the molecule `C[N+](C)(C)CCCCCCNC(=O)[C@H]1C[C@H]2C(=O)NCC(=O)N2[C@H]1c1ccc(O)cc1`, the composite Z-score was 1.17 (inactive).

`CCCC[C@@H]1C[C@H]1[C@@H](NC(=O)c1cccs1)c1ccc(C(F)(F)F)cc1`: the composite Z-score is -0.496 (inactive). With `COc1ccc(CCN2C(=O)[C@@]3(Cc4ccccc42)c2ccccc2C(=O)N(Cc2ccccc2OC)[C@H]3c2ccc(CO)cc2)cc1`, the composite Z-score is -0.0127 (inactive). To `C[C@@H]1NC(=O)[C@@]23C(=O)N[C@@H](Cc4ccccc4)C2[C@H](C)[C@@]2(C)O[C@H]2C3/C=C/C/C=C\CNC(=O)[C@@H]2CCCN2C1=O` (stereo not given in full) belongs -0.433 (inactive). As for `C=C(/C(=C/C[C@H](OC(C)=O)c1cccc(OCCO)c1)c1cnc2ccccc2c1)C(C)C`, the composite Z-score was 0.896 (inactive). In the case of `[N-]=[N+]=NCc1ccccc1[C@H]1OC(c2ccc(OCCCO)cc2)=N[C@@]1(CCS(=O)(=O)c1ccccc1)C(=O)NCC(O)CO` (stereo not given in full), the composite Z-score was 0.652 (inactive). As to `Cc1cc(C)cc(N2C(=O)CSC2c2cccc([N+](=O)[O-])c2)c1` (stereo not given), the composite Z-score is 0.027 (inactive). Consider `COCCOC(=O)N1C(=O)[C@@]2(c3cc(C#CC4(O)CCCCCC4)ccc31)[C@H](c1ccc(O)cc1)N1[C@H](c3ccccc3)[C@H](c3ccccc3)OC(=O)[C@H]1[C@@H]2C(=O)NC[C@H](O)c1ccccc1`, for which the composite Z-score is 0.534 (inactive). As for `COC(=O)c1cn(C[C@@H](Cc2ccccc2)NC(=O)N[C@H](CO)CCc2oc(C(C)=O)c(C(=O)OC)c2C(=O)OC)nn1`, the composite Z-score was 0.055 (inactive). On to `COC(=O)[C@@]1(Cc2ccccc2)[C@H]2c3cc(C(=O)N(C)C)n(Cc4c(CO)[nH]cc(C)c4=O)c3C[C@H]2CN1C(=O)c1ccccc1`, for which the composite Z-score is 0.546 (inactive). `CC(=O)NCCCC[C@@H]1NC(=O)[C@@H]2C[C@H](C(=O)NCCCC[N+](C)(C)C)[C@H](c3ccc(O)cc3)N2C1=O`: the composite Z-score is 0.0463 (inactive).

Consider `COc1ccc([Si](C)(C)[C@@H]2[C@@H](CC(=O)N3Cc4ccccc4C[C@H]3CO)O[C@]3(C(=O)N(C)c4ccccc43)[C@H]2C)cc1`, for which the composite Z-score was 1.22 (inactive). Then `COCCOC(=O)N1C(=O)[C@@]2(c3cc(C#CC4=CCCCC4)ccc31)[C@H](C(N)=O)[C@H]1C(=O)O[C@H](c3ccccc3)[C@H](c3ccccc3)N1[C@@H]2c1ccccc1OCCO`, with -0.0254 (inactive); and `COC(=O)[C@@]1(Cc2ccc(OC)cc2)[C@@H]2C(=CC(=O)[C@H]2CC(=O)C(=O)N(C)C)CN1C(=O)c1ccccc1`, with -0.0238 (inactive).
